# Most compounds without a hit are left out; they make up all but 2.5% or so of the library.
# STAT3 SMM: STAT3 binders, primary screen, biochemical, small molecule microarray, single point, set 2; Signal transducer and activator of transcription 3 (Homo sapiens), P40763; His-STAT3 binding, anti-His fluorescence; calls only; 17,000 compounds, 0.2% hits; AID 624138, 2012;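 active = compounds whose four printed spots each show fluorescence over background unusually high for their array block, chance value under 7%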
# mut p53 SMM: binders of human mutant p53, primary screen, biochemical, small molecule microarray, anti-GST fluorescence; mutant tumor protein p53 (GST-tagged), Homo sapiens; small molecule microarray binding; calls only; 17,000 compounds, 0.4% hits; AID 624136, 2012;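 active = compounds whose four printed spots each glow above background more than chance allows, each with a p-value under 7%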
# NFkB binder: binders of NF-kB p50 subunit, primary screen, biochemical, small molecule microarray, anti-His fluorescence; Nuclear factor NF-kappa-B p105 subunit (Homo sapiens), P19838; anti-His fluorescence binding; calls only; 17,000 compounds, 1.3% hits;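 active = spot fluorescence over background significantly raised, with a chance value under 7% in all four replicate spots of the compound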;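 note: probe protein is his-tagged human p50 processed subunit at 1 µg/ml; raw spot fluorescence signals with no normalization applied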
# Target sequence (P19838 1-433 limits assumed): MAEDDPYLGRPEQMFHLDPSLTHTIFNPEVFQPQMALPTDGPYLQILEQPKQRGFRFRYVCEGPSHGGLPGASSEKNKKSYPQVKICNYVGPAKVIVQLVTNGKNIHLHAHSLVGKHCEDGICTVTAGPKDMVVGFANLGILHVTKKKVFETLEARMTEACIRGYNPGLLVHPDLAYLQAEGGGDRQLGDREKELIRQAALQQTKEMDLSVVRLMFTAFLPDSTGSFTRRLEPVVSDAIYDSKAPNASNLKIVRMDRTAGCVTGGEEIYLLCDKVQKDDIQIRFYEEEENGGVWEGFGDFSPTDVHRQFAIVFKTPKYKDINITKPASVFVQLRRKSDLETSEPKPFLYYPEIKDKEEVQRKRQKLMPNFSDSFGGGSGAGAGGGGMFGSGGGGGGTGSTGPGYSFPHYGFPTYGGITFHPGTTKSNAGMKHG
# Myc binder: binders of human c-Myc, primary screen, biochemical, small molecule microarray, anti-His fluorescence | Myc proto-oncogene protein (Homo sapiens), P01106 | 17,000 compounds, 1.5% hits | calls only | His-c-Myc binding;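 active = spot fluorescence over background with P-value below 7% in all four replicate spots, showing protein binding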;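 note: score is binary with 100 for all four spots passing and 0 otherwise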
# * hit, by the source's call; i = inactive; · = no result given; + = active, no number.
SMILES,STAT3 SMM,mut p53 SMM,NFkB binder,Myc binder
CO[C@H]1/C=C\O[C@@]2(C)Oc3c(C)c(O)c4c(O)c(c(/C=N/N5CCN(C)CC5)c(O)c4c3C2=O)NC(=O)/C(C)=C\C=C[C@H](C)[C@H](O)[C@@H](C)[C@@H](O)[C@@H](C)[C@H](OC(C)=O)[C@@H]1C,i,i,i,i
CC(C)NC(=O)N(C)C[C@@H]1OCCCC[C@@H](C)Oc2ccc(NC(=O)Nc3ccc(C(F)(F)F)cc3)cc2C(=O)N([C@@H](C)CO)C[C@H]1C,i,i,i,i
CC1CC[C@@]2(OC1)O[C@H]1CC3C4CC=C5C[C@@H](O[C@@H]6O[C@H](CO)[C@@H](O)[C@H](O)[C@H]6O)CC[C@]5(C)C4CC[C@]3(C)[C@@]1(O)[C@@H]2C (some centres not stated),i,i,+,i
OCCN(CCO)Cc1ccc(Br)cc1,i,+,i,i
C[C@@H]1O[C@@H](O[C@H]2[C@@H](O)[C@@H](C)O[C@@H](O[C@H]3[C@H](O)[C@@H](O)[C@H](O[C@H]4CC[C@@]5(C)C(CC[C@]6(C)C5C=CC5=C7CC(C)(C)CC[C@]7(CO)CC[C@]56C)[C@]4(C)CO)O[C@@H]3CO)[C@@H]2O[C@@H]2O[C@H](CO)[C@@H](O)[C@H](O)[C@H]2O)[C@H](O)[C@H](O)[C@H]1O (some centres not stated),i,i,+,+
C[C@H](CO)N1C[C@H](C)[C@H](CN(C)C(=O)c2ccccc2)OCCCC[C@H](C)Oc2ccc(NC(=O)Nc3ccc4c(c3)OCO4)cc2C1=O,i,+,i,+
COC(=O)c1c(NC(=O)CC2Nc3cccc4cccc(c34)NC2=O)sc(C)c1C (configuration not stated),i,i,i,+
O=C(Nc1cccc([N+](=O)[O-])c1)Nc1nn(Cc2ccc(Cl)c(Cl)c2)cc1Cl,i,i,i,i
C[C@@H]1CN([C@@H](C)CO)C(=O)c2cc(NC(=O)Nc3ccc(F)cc3)ccc2O[C@@H](C)CCCCO[C@H]1CN(C)C(=O)c1ccccc1,i,i,i,i
CC1Cc2ccc3c(c2C(O)C1)C(=O)c1cccc(O)c1C3O (configuration not stated),i,i,i,i
NC(=O)[C@@H]1[C@H]2C(=O)O[C@H](c3ccccc3)[C@H](c3ccccc3)N2[C@H](c2ccc(OCCO)cc2)[C@@]12C(=O)Nc1ccc(C#CC3(O)CCCCCC3)cc12,i,i,i,i
COc1cc(Cl)c(C)cc1NC(=O)C(CC(C)C)N1C(=O)c2ccccc2C1=O (configuration not stated),i,i,i,i
COc1ccc(S(=O)(=O)N(C)CCc2ccccn2)cc1,+,i,+,+
C[C@@H]1CN([C@@H](C)CO)C(=O)c2cc(NC(=O)c3ccncc3)ccc2O[C@@H](C)CCCCO[C@H]1CN(C)C(=O)C1CCCCC1,i,i,i,i
COc1cc2c(cc1OC)CN(C(=O)[C@H]1[C@@H]3C(=O)O[C@@H](c4ccccc4)[C@@H](c4ccccc4)N3[C@@H](c3ccc(OCCO)cc3)[C@]13C(=O)Nc1ccc(C#CC4=CCCCC4)cc13)CC2,i,i,+,i
C[C@@H]1CCCCO[C@@H](CN(C)C(=O)NC2CCCCC2)[C@@H](C)CN([C@@H](C)CO)C(=O)c2cc(NC(=O)Nc3ccccc3)ccc2O1,i,i,i,i
C[C@H]1CCCCO[C@@H](CN(C)C)[C@@H](C)CN([C@@H](C)CO)C(=O)c2cc(NC(=O)CCC(F)(F)F)ccc2O1,i,i,i,i
C[C@@H]1CN([C@@H](C)CO)C(=O)c2cccc(NC(=O)c3cnccn3)c2O[C@H]1CN(C)C(=O)Nc1ccccc1,i,i,+,+
COc1ccc(NC(=O)C(OC(=O)c2ccccc2)c2cccs2)cc1 (configuration not stated),i,i,i,i
C[C@@H]1CCCCO[C@@H](CN(C)S(=O)(=O)c2cn(C)cn2)[C@@H](C)CN([C@@H](C)CO)C(=O)c2cc(NS(C)(=O)=O)ccc2O1,i,i,i,i
CCOc1cc(C(=O)O)cc(I)c1OCC(=O)O,i,i,+,+
C[C@@H]1CN([C@H](C)CO)C(=O)c2cccc(NC(=O)NC3CCCCC3)c2O[C@@H]1CN(C)C(=O)Nc1ccc(C(F)(F)F)cc1,i,i,i,i
C[C@H]1CCCCO[C@@H](CN(C)C(=O)C2CCCCC2)[C@@H](C)CN([C@@H](C)CO)C(=O)c2cc(NC(=O)Nc3ccccc3)ccc2O1,i,i,+,+
COc1ccc(CN(C)C[C@@H]2Oc3ccc(NC(=O)Cc4cn(C)c5ccccc45)cc3C(=O)N([C@@H](C)CO)C[C@@H]2C)cc1,i,i,i,i
C[C@H](CO)N1C[C@H](C)[C@H](CN(C)C(=O)CCC(F)(F)F)OCCCC[C@H](C)Oc2ccc(NC(=O)CCC(F)(F)F)cc2C1=O,i,i,+,+
SMILES,STAT3 SMM,mut p53 SMM,NFkB binder,Myc binder
C=CCOC(=O)[C@H]1[C@@H]2C(=O)O[C@@H](c3ccccc3)[C@@H](c3ccccc3)N2[C@@H](c2ccc(OCCOC(=O)[C@@H]3C[C@@H]4C(=O)N5CCC[C@H]5C(=O)N4[C@@H]3c3ccc(O)cc3)cc2)[C@]12C(=O)Nc1ccc(I)cc12,i,i,i,i
C[C@H]1CN([C@@H](C)CO)C(=O)c2cc(NC(=O)c3ccncc3)ccc2O[C@@H]1CN(C)C(=O)Nc1ccc2c(c1)OCO2,i,i,i,i
C[C@H](CO)N1C[C@H](C)[C@@H](CN(C)CC2CC2)Oc2c(NC(=O)Nc3ccc(C(F)(F)F)cc3)cccc2C1=O,i,i,i,i
N#Cc1ccc(-c2cccs2)nc1SCC(=O)Nc1sc2c(c1C#N)CCCC2,i,i,i,+
N#Cc1cc(C#N)c(SCCN2CCOCC2)nc1N,i,+,i,i
NC(=O)NCC#Cc1ccc2c(c1)[C@]1(C(=O)N2)[C@H](C(=O)N2CCCCCCC2)[C@H]2C(=O)O[C@H](c3ccccc3)[C@H](c3ccccc3)N2[C@@H]1c1ccc(O)cc1,i,+,i,+
C=CCOC(=O)[C@@H]1[C@H]2C(=O)O[C@H](c3ccccc3)[C@H](c3ccccc3)N2[C@H](c2ccc(OCCOC(=O)[C@@H]3C[C@@H]4C(=O)N[C@@H](Cc5ccccc5)C(=O)N4[C@@H]3c3cccc(OCCO)c3)cc2)[C@@]12C(=O)Nc1ccc(I)cc12,i,i,+,i
COc1ccc(S(=O)(=O)N(C)C[C@@H]2Oc3ccc(NC(=O)Nc4ccc(C(F)(F)F)cc4)cc3CC(=O)N([C@@H](C)CO)C[C@H]2C)cc1,i,i,i,i
C[C@@H]1CCCCO[C@H](CN(C)C(=O)Nc2cccc3ccccc23)[C@@H](C)CN([C@@H](C)CO)C(=O)c2cc(NC(=O)c3ccncc3)ccc2O1,i,i,+,+
C[C@@H]1CN([C@@H](C)CO)C(=O)c2cc(NC(=O)Nc3ccc(F)cc3)ccc2O[C@@H](C)CCCCO[C@H]1CN(C)C(=O)Cc1ccccc1,i,i,+,+
C[C@@H]1CCCCO[C@H](CN(C)C(=O)c2ccccc2)[C@@H](C)CN([C@H](C)CO)C(=O)c2cc(NC(=O)Nc3ccc4c(c3)OCO4)ccc2O1,i,i,i,i

# Bioassay records: PubChem, Broad Institute
